High-throughput results deposited in PubChem BioAssay by The Scripps Research Institute Molecular Screening Center.
FBW7 activator: human FBW7 E3 ligase activation, primary screen; normalized activity (activation), % at 26.1 µM; Q969H0; 650,000 tested, 0.13% active; AlphaScreen FBW7–phospho-cyclin E peptide binding, activator screen; in the data active = normalized activity above about 1.9%;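 note: purified mutant Fbw7 with reduced substrate affinity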
GPR151 ag: activators of human GPR151; PathHunter beta-arrestin GPR151 cells, luminescence; activation, % at 11.2 µM; 650,000 tested, 1% active; in the data active = activation above about 4.9%;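 note: 0% = median of compound wells and 100% = cells with positive control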
Target sequence (Q8TDV0 whole entry, looked up): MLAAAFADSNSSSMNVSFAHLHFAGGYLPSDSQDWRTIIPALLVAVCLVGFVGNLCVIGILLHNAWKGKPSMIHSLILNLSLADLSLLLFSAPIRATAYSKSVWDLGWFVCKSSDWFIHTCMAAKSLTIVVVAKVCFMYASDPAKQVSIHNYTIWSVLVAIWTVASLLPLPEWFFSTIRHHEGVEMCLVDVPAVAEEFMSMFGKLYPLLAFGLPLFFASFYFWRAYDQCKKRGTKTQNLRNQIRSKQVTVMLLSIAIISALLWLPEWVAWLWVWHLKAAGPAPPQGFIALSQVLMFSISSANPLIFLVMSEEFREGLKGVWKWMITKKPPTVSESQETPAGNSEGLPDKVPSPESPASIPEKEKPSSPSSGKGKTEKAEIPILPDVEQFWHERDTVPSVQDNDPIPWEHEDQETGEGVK
MITF inh: inhibitors of human MITF; O75030; AlphaScreen MITF homodimerization, bead proximity signal; inhibition, % at 2.6 µM; 650,000 tested, 0.91% active; AID 1259374; in the data active = inhibition above about 50%;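 note: 0% = vehicle wells with protein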
TEAD-YAP block: TEAD-YAP interaction inhibition; 640,000 tested, 1.4% active; inhibition, % at 9.12 µM; HEK-TIYL cells, TEAD-Gal4/YAP UAS-luciferase luminescence; in the data active = inhibition above about 32%;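 note: 0% = median of test compound wells and 100% = reference inhibitor wells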
The depositor's hits bear a star. Shown are actives, neighbours in structure and some others; about 3.5% of the full set was active somewhere.

SMILES | FBW7 activator | GPR151 ag | MITF inh | TEAD-YAP block
COc1ccc(NC(=O)c2cnc(N3CCN(c4ncccn4)CC3)c3ccccc23)c(OC)c1 | 0 | 2 | 12 | 50*
Cc1ccc2nc(-c3cc(N)ccc3Cl)oc2c1 | 0 | -6 | -7 | -26
CC(=O)c1ccc(NC(=O)CCCC(=O)OCC(Cl)=C(Cl)Cl)cc1 | 0 | 0 | -6 | -14
CC(C)CNc1nccn2c(-c3cccc4cccnc34)cnc12 | 0 | 1 | -12 | 42*
CCC(=O)N(/C=C1\Sc2ccccc2C1=O)c1ccc(C)cc1 | 0 | -3 | 6 | 53*
Cc1ccc(S(=O)(=O)N2CCOC23CCN(S(=O)(=O)c2ccccc2)CC3)cc1 | 1 | 1 | -11 | -8
COc1cccc(C(=O)NCCCc2ccccc2)c1OC | 0 | 0 | 20 | -28
O=C(COc1ccc(-c2cccs2)cc1CN1CCCC1)NCc1nccs1 | 0 | 2 | -6 | 5
Clc1ccc(-n2ncc3c(NCCN4CCOCC4)ncnc32)cc1 | 0 | 1 | -3 | 42*
CCCc1noc(CN2CCC(Cc3ccccc3F)CC2)n1 | 0 | 1 | -2 | -4
COc1ccc(C2C(C(=O)N(C)c3ccc(C(C)C)cc3)c3ccccc3C(=O)N2C2CCCCC2)cc1 (stereo not given) | 0 | 1 | 1 | 9
CC(=O)N1CCN(Cc2ccc3c(c2)CN(Cc2ccoc2)CCO3)CC1 | 0 | 0 | 9 | 8
CCOc1cc(C(Nc2cc(C)ccn2)c2ccc3cccnc3c2O)ccc1OCc1ccccc1 (stereo not given) | 0 | 0 | 7 | 80*
Cc1ccccc1C(=O)N/N=C/c1ccc(O)c(Br)c1 | -1 | 1 | 0 | 71*
COC(=O)c1ccc2c(c1)N=C(C)c1cc(C)ccc1S2 | 0 | -1 | 6 | -8
Cc1c(C(=O)OCC2CCCO2)[nH]c2c1C(=O)CC(c1ccco1)C2 (stereo not given) | 0 | 0 | 33 | 52*
Cc1ccc(-c2c(Nc3ccc(C)c(F)c3)c(=O)c2=O)cc1 | 0 | 0 | 9 | 9
CCc1c2cc(OC)c(OC)cc2cc(=O)n1Cc1ccccc1 | 0 | -2 | 6 | 16
C=CCOC(=O)C1=C(C)NC(C)=C(C(=O)OCC=C)C1c1cn(-c2ccccc2)nc1-c1cccs1 | 1 | 1 | 1 | -8
O=S(=O)(c1ccc2c(c1)N=Cc1c(F)cccc1O2)N1CCOCC1 | 0 | 0 | -11 | 45*
CC1(C)C(c2ccc(F)cc2)=[N+]([O-])C2(CCCCC2=O)N1O (stereo not given) | 1 | 2 | 8 | -7
COc1cc2oc(=O)c(CC(=O)NCc3ccccc3)c(C)c2cc1OC | 0 | -1 | 20 | 49*
NC(=O)NCC12CC3CC(CC(C3)C1)C2 | 0 | 1 | -9 | -7
Cc1cc(NC(=O)C2CCN(c3c(C#N)cnc4ccc(F)cc34)CC2)ccc1F | 0 | 1 | 7 | 4
C=CCNC(=O)c1ccc(C)nc1NCc1cccnc1 | 1.9* | 0 | 17 | -3
SMILES | FBW7 activator | GPR151 ag | MITF inh | TEAD-YAP block
COc1ccc(NC(=O)N2CCC(CN3CCOCC3)CC2)c(OC)c1 | 0 | 4 | 9 | -2
CCOc1ccc2[nH]c(C)c(CN3CCCCC3C)c(=O)c2c1 (stereo not given) | 0 | 1 | -12 | 0
CC1(C)CC(=O)C/C(=N/NC(=O)C2CC2c2ccccc2)C1 (stereo not given) | 0 | 1 | -6 | 0
Cc1cc(N2CCCCC2)nc(NCCNC(=O)Nc2ccc(F)cc2F)n1 | 0 | -2 | 0 | 37*
COc1ccc(-c2nc(N)c3ncn(-c4ccccc4)c3n2)cc1 | 0 | -1 | -6 | 1
Cc1ccc(C(=O)/C=C/Nc2ccccc2C(N)=O)cc1 | 0 | -5 | -3 | 56*
CC(=O)N1N=C(c2ccc(Br)cc2)OC1c1ccc(F)cc1 (stereo not given) | 0 | 0 | -4 | -4
COc1cc(Br)cc(/C=N/NC(=O)c2cc(C)[nH]n2)c1O | 0 | 1 | 55* | 19
COc1cc(S(=O)(=O)N2CCCc3ccccc32)ccc1Cl | 1 | 0 | 5 | 58*
Oc1cccc(-c2cnn3c(NCC4CC4)ccnc23)c1 | 0 | -1 | -7 | 98*
Cc1ccc(-c2nnc(N3CCN(C(=O)CN4CCCC4)CC3)c3ccccc23)cc1 | 0 | 1 | 8 | 1
CN1CCN(c2ccc(-c3nc4ccc(C(N)=O)cc4s3)cc2)CC1 | 0 | 0 | -1 | 44*
CCOCCCNC(=O)CCCOc1ccc(Cl)cc1Cl | 0 | 0 | -5 | 0
COc1cc(OC)cc(C(=O)N/N=C(\C)CC(=O)Nc2ccccn2)c1 | 0 | 0 | -2 | 56*
COc1ccc(-c2cnc3ccc(N[C@H](CO)C(C)C)nn23)c(OC)c1 | 2.0* | 0 | -5 | -17
COC(=O)c1ccc(/C=C/C(=O)c2ccc3c(c2)OCCO3)cc1 | 0 | -1 | -11 | -53
O=C(Nc1cccc([N+](=O)[O-])c1)c1csc2c1CCCC2 | 0 | 0 | 0 | -23
CC(=O)Nc1nc(-c2ccc3c(c2)NC(=O)CO3)cs1 | 0 | 0 | 6 | 58*
Cc1ccc(NC(=S)N(CCCN2CCCCCC2)Cc2ccco2)cc1Cl | 0 | 3 | -6 | 1
Cc1ccc(S(=O)(=O)Nc2ccccc2C(=O)Nc2nc3ccc(Br)cc3s2)cc1 | 0 | 1 | -16 | 55*
Cc1cc2c(cc1C)-c1nc3ccccc3cc1C2 | 1 | -4 | 9 | 54*
O=C(O)CNc1cc(N2CCCCCC2)c2noc3c2c1C(=O)c1ccccc1-3 | -1 | -5 | 61* | 77*
Cc1sc2ncnc(NCCC3=CCCCC3)c2c1C | 0 | 0 | 2 | 44*
Cc1cccc(C(=O)Nc2sccc2C#N)c1 | 0 | -1 | -10 | -22
CCn1c(Cc2csc(Nc3ccc(OC)cc3)n2)nnc1SCC(N)=O | 1 | -1 | 12 | 5
